In PubChem BioAssay AID602250 (The Scripps Research Institute Molecular Screening Center, 2012):
Hit rate of the full screen: of about 360,000 compounds, about 2,200 (0.61%) were called active.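 The calls were made as follows: active = inhibition above a per-plate cutoff, the plate's mean sample inhibition plus 3 SD (cut at about 24% in these data); inactive = the rest.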 Only a selection was taken, and actives are over-represented in it overall.

Assay: nonselective inhibitors of ATP calcium response in CHO-K1, primary screen, counter-screen for M1 antagonist project, cell-based, Fluo-8 calcium fluorescence, full deck, 1536-well (AID 602250);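 also: 0% = DMSO plus EC80 ATP and 100% = DMSO alone without ATP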
Details: CHO-K1 parental, ATP-induced calcium, Fluo-8 fluorescence; at 3 µM; stronger effect = higher value

| Structure (SMILES) | inhibition |
| --- | --- |
| O=C1CN(C(=O)COC(=O)c2cnc(Cl)c(Cl)c2)c2ccccc2N1 | -25% (inactive) |
| C/C(=N/OC(=O)c1cccc(C(F)(F)F)c1)c1cnccn1 | -1.12% (inactive) |
| O=C(CN1C(=O)NC2(CCCC2)C1=O)NCC1CCCO1 (configuration not stated) | -10.5% (inactive) |
| CCc1nnc(NC(=O)CSCc2cc(=O)n3cc(C)sc3n2)s1 | -12.4% (inactive) |
| NS(=O)(=O)c1ccc(NC(=O)COC(=O)c2c3c(nc4ccccc24)/C(=C\c2ccc4c(c2)OCO4)CCC3)cc1 | 26.9% (active) |
| O=C(CCS(=O)(=O)Cc1ccccc1)Nc1ccc2c(c1)OCCO2 | -8.23% (inactive) |
| O=C(Nc1ccc(Cl)c(Cl)c1)c1ccccc1NC(=O)C1CC=CCC1C(=O)O (configuration not stated) | 3.94% (inactive) |
| CN(CC(=O)Nc1cccc(F)c1)C(=O)C1=COCCO1 | 9.82% (inactive) |
| O=C(NCc1ccccc1)C1c2ccccc2OCC(=O)N1C1CC1 (configuration not stated) | 0.77% (inactive) |
| COc1ccc(OCc2cc(C(=O)N3CCCC3)no2)c2ccccc12 | -10.3% (inactive) |
| NS(=O)(=O)c1ccc(NC(=O)COC(=O)C2(c3ccc(F)cc3)CCCC2)cc1 | 31.1% (active) |
| N#CCCN(C(=O)Nc1ccc(Cl)c(Cl)c1)C1CCCCC1 | 5.09% (inactive) |
| CN1CCc2c(sc3c2c(NCc2ccco2)nc2nnnn23)C1 | -19.9% (inactive) |
| COc1ccc(N2CCN(C(=O)CNC(=O)c3ccc(C(C)(C)C)cc3)CC2)cc1 | 9.5% (inactive) |
| Cc1cccc(CSc2nnc(C)c(=O)n2N)c1 | -7.07% (inactive) |
| COc1cc2ccc(C(C)=O)c(O)c2cc1OC | -2.14% (inactive) |
| Cc1ccc2nc(NC(=O)CSc3nc(=O)n(CCCN(C)C)c4c3CCC4)sc2c1 | -19.7% (inactive) |
| C#Cc1ccc([C@@H]2C=C(C(=O)O)O[C@H](OCCCCO)C2)cc1 | -9.51% (inactive) |
| Cc1ccnc(SC2CC(=O)N(c3ccccc3)C2=O)n1 (configuration not stated) | 16.3% (inactive) |
| COc1ccc(OC)c(C2C3=C(N=c4s/c(=C\c5cccc(O)c5)c(=O)n42)c2ccccc2CC3)c1 (configuration not stated) | -5.43% (inactive) |
| CCCN(CC1COc2ccccc2O1)C(=S)Nc1ccc(C)cc1 (configuration not stated) | -5.53% (inactive) |
| Cc1ccccc1C(=O)NCCN=C1NS(=O)(=O)c2ccccc21 | 27.1% (active) |
| COc1ccc(C(=O)COC(=O)Cn2cnc3c2c(=O)n(C)c(=O)n3C)c(OC)c1 | -0.99% (inactive) |

| Structure (SMILES) | inhibition |
| --- | --- |
| O=C(Nc1ccc(Cl)cc1)OCc1cc(-c2ccccc2)on1 | 7.62% (inactive) |
| OCCc1ccc(NCCc2ccco2)cc1 | 29.2% (active) |
| Cc1ccc(C(=O)Nc2ccn(C)n2)cc1 | -13.4% (inactive) |
| CCC(C)NC(=O)Cn1nc(C(F)(F)F)c2c1CCC2 (configuration not stated) | -24.7% (inactive) |
| Cc1nc(CN(C)C(=O)CC2C(=O)NCCN2Cc2ccc(F)cc2)cs1 (configuration not stated) | -6.22% (inactive) |
| c1ccc(C(=NNc2nc3ccccc3s2)c2ccccn2)cc1 | 35.5% (active) |
| C=CCC1(CC=C)CCCN1C(=O)c1cc(COc2ccc(-n3cncn3)cc2)on1 | 31.3% (active) |
| Cc1cc(S(=O)(=O)NCC(C)C)ccc1OCC(=O)NC1CC1 | 7.62% (inactive) |
| CCOC(=O)C1(C)CCCN(C(=O)c2cccc(Cl)c2)C1 (configuration not stated) | -16.1% (inactive) |
| CC(=O)c1cccc(OCc2cc(C(=O)NC(C)Cc3cccnc3)no2)c1 (configuration not stated) | -0.09% (inactive) |
| O=C(C1CCCN(S(=O)(=O)c2ccccc2)C1)N1CCN(c2ccc(F)cc2)CC1 (configuration not stated) | -2.45% (inactive) |
| Cc1cccn2c(=O)c3cc(C#N)c(=O)n(CCCN4CCOCC4)c3nc12 | 25.6% (active) |
| COc1ccc(C(=O)C2CCCN(C(=O)c3cc(C)on3)C2)cc1F (configuration not stated) | -2.55% (inactive) |
| CN(C(=O)CN1C(=O)NC(C)(CCc2ccccc2)C1=O)c1ccccc1 (configuration not stated) | -3.27% (inactive) |
| O=C(N[C@H]1C/C=C\C(c2ccc(F)cc2)N(Cc2ccccc2)C(=O)C1)OCC1c2ccccc2-c2ccccc21 (some centres not stated) | -13% (inactive) |
| Cc1ccccc1N(C(=O)Cc1cccs1)C(C(=O)NC1CCCCC1)c1cn(C)nc1C (configuration not stated) | -4.07% (inactive) |
| Cn1c(NCc2cccnc2)nc2cc(-c3ccc(F)cc3)sc2c1=O | -2.34% (inactive) |
| CCCCC(=O)NCc1ccc(F)cc1 | -1.22% (inactive) |
| CCOc1ccc(C2NC(=S)NC3=C2CCc2ccccc23)cc1 (configuration not stated) | 4.36% (inactive) |
| Cc1cc(C)n2c(Nc3c(C)cccc3C)c(CCc3ccccc3)nc2n1 | 2.51% (inactive) |
| CC(=O)N1CCCc2cc(S(=O)(=O)N3CCCC(C(=O)N4CCN(c5cccc(Cl)c5)CC4)C3)ccc21 (configuration not stated) | 30.4% (active) |
| CSc1nsc(NC(=O)Nc2ccccc2)n1 | 28.2% (active) |
| O=C(c1cc(COc2c(F)cccc2F)on1)N1CCSCC1 | -8.58% (inactive) |

| Structure (SMILES) | inhibition |
| --- | --- |
| O=C(NC1(C(F)(F)F)N=C2SCCN2C1=O)c1ccco1 (configuration not stated) | 23.7% (active) |
| COc1ccc(Cl)cc1NC(=O)CN(C)C(=O)CCCc1c[nH]c2ccccc12 | 2.49% (inactive) |
| O=C(COC(=O)CCCSc1nc2ccccc2[nH]1)Nc1ccc(Oc2ccccc2)cc1 | 0.31% (inactive) |
| COc1ccc(C2(CNC(=O)Cc3ccc(OC)c(OC)c3)CCCC2)cc1 | 0.54% (inactive) |
| C=CCNC(=O)/C=C/c1ccc(C(C)C)cc1 | -7.72% (inactive) |
| CCn1c(=O)c(=O)[nH]c2c(=O)oc3ccc(S(=O)(=O)Nc4ccc(OC)cc4)cc3c21 | -7.54% (inactive) |
| CCCSc1ncccc1C(=O)O | -2.1% (inactive) |
| Cc1ccc(S(=O)(=O)N2CCC(=O)N([C@H](COCc3ccccc3)Cc3ccccc3)CC2)cc1 | -5.28% (inactive) |
| COc1ccc(-c2cc(C(=O)N(C)CC(=O)Nc3ccccc3Cl)c3ccccc3n2)cc1OC | 7.04% (inactive) |
| COc1ccc(CC(=O)NC2CCSc3ccccc32)cc1OC (configuration not stated) | -0.56% (inactive) |
| O=C(Nc1ccc2ccccc2c1)Nc1ccc2snnc2c1 | 32.6% (active) |
| O=C(NCC(c1cccs1)N1CCOCC1)c1cc(Cl)ccc1[N+](=O)[O-] (configuration not stated) | 10.5% (inactive) |
| CC1=C(C(=O)N(C)C)CC(CC(=O)NCCN2CCOCC2)C(=O)N1Cc1ccccc1 (configuration not stated) | -3.35% (inactive) |
| COC(=O)Cc1c(O)ccn(Cc2cccc(C(F)(F)F)c2)c1=O | -6.45% (inactive) |
| CCC(CC)C(=O)Nc1cc(C(=O)OC)cc(C(=O)OC)c1 | -1.71% (inactive) |
| CSc1nsc(SCC(=O)Nc2cc(C(=O)O)ccc2C)n1 | -5.18% (inactive) |
| C=CCNC(=S)N1CCN(CCN=Cc2c(C)[nH]n(-c3ccc([N+](=O)[O-])cc3)c2=O)CC1 | 13.7% (inactive) |
| Cc1ccc([C@H]2N[C@]3(CCCN(CC4CCCCC4)C3=O)[C@H]3C(=O)N(Cc4ccccc4)C(=O)[C@@H]23)cc1 | -0.53% (inactive) |
| O=C(Cc1cccs1)Nc1ccc([N+](=O)[O-])cc1 | 23.9% (active) |
| CCC(NC(=O)C1CCCC1)c1ccc(C)cc1 (configuration not stated) | -8.16% (inactive) |
| CCc1cc(C(c2ccccc2OC)N2CCOCC2)c(NC(=O)c2ccccc2)s1 (configuration not stated) | 24.8% (active) |
| COc1cc(C(=O)NCc2cc3cc(Cl)ccc3n2C)cc(OC)c1OC | -7.3% (inactive) |
| O=C(c1ccccc1F)N(Cc1ccccc1)Cc1ccccc1 | -7.64% (inactive) |

| Structure (SMILES) | inhibition |
| --- | --- |
| CCOc1ccccc1N1C(=O)CC(Sc2nccc(C)n2)C1=O (configuration not stated) | -15.2% (inactive) |
| O=C(c1ccc(S(=O)(=O)N2CCOCC2)cc1)N1CCN(c2ccccc2)CC1 | 24.7% (active) |
| Cc1ccc(C(=O)N/C(=C\c2ccco2)C(=O)NC2CCS(=O)(=O)C2)cc1 (configuration not stated) | -6.64% (inactive) |
| CCC1=NN(C(=O)Cc2ccc([N+](=O)[O-])cc2)C(O)(c2ccc(Br)cc2)C1 (configuration not stated) | -13.2% (inactive) |
| Cc1ccc(S(=O)(=O)N2CCC(=O)N([C@H](COCc3ccccc3)C(C)C)CC2)cc1 | 41.5% (active) |
| C=CCNC(=S)NNc1ncnc2sc3c(c12)CC(C)(C)OC3 | -3.73% (inactive) |
| Nc1c(C(=O)c2cccs2)sc2nsc(SCCN3CCCCC3)c12 | 47% (active) |
| COc1cc(C(=S)NCc2ccccc2)cc(Br)c1O | -5.75% (inactive) |
| O=C(c1ccc(S(=O)(=O)NCc2ccco2)cc1)N1CCN(c2ccccc2)CC1 | -11.5% (inactive) |
| COc1ccc(CCNc2nc3ccc(C)cc3n3cnnc23)cc1OC | -5.44% (inactive) |
| COc1ccccc1C(=O)NC(CCSC)C(=O)N1CCN(C/C=C/c2ccccc2)CC1 (configuration not stated) | -0.28% (inactive) |
| O=C(Nc1c(C(=O)N2CCCCC2)cnn1-c1ccccc1)c1ccco1 | -0.49% (inactive) |
| COc1cc(C(=O)NCCOC(=O)c2cccc(N(C)C)c2)cc(OC)c1OC | -4.91% (inactive) |
| CCSc1nc(C)c(CCOc2cccc(C)c2)c(=O)[nH]1 | 11.1% (inactive) |
| Cn1nccc1C(=O)NC1CCCc2c1cnn2-c1ccc(F)cc1F (configuration not stated) | 28.7% (active) |
| Cc1cc(-c2nnc(SCC(=O)Nc3ccc(S(N)(=O)=O)cc3)n2N)n[nH]1 | -13.8% (inactive) |
| CC(C)C(NC(=O)c1c(F)cccc1F)C(=O)NNC(=O)c1ccccc1 (configuration not stated) | -6.47% (inactive) |
| Cc1cc(C)c2oc(C(=O)Nc3ccc(S(=O)(=O)Nc4nccc(C)n4)cc3)cc(=O)c2c1 | -10.7% (inactive) |
| O=C(NCCN1CCOCC1)[C@H](Cc1ccccc1)N1C(=O)c2ccccc2C1=O | -4.92% (inactive) |
| Nc1nonc1-c1nc2ccccc2n1Cc1ccc(F)cc1 | 24.1% (active) |
| CC(=O)c1c(C)[nH]c(C(=O)COC(=O)CCOc2ccc(C)cc2)c1C | 4.03% (inactive) |
| COc1cc(-c2nnc(Cn3cc(C(F)(F)F)ccc3=O)o2)cc(OC)c1OC | 27.6% (active) |
| CCC(=O)N1Cc2cc(C(=O)NCc3cccc(F)c3)nc(-c3cccc(C4=CCCC4)c3)c2[C@H]1CCO | -1.18% (inactive) |
